D2 PAM-1 – HTS Assay for Positive Allosteric Modulators of the Human D2 Dopamine Receptor: Primary Screen for Potentiators. D(2) dopamine receptor (Homo sapiens), P14416. potentiation, % at 10 µM. 340,000 tested, 0.34% active. HEK293 T-REx D2, calcium flux, EC20 dopamine potentiation;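 active = potentiation over 3 SD above the plate norm, cut at about 30% in these data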; also: 0% is about no effect
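Primary screen. Calcium kinetics in induced HEK293 T-REx D2 cells: compound pre-addition 180 s, EC20 dopamine, 180 s more.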
D2 ag-1 – HTS Assay for Allosteric Agonists of the Human D2 Dopamine Receptor: Primary Screen for Agonists. D(2) dopamine receptor (Homo sapiens), P14416. HEK293 T-REx D2 cells, calcium flux agonist mode. activation, % at 2 µM. 340,000 tested, 0.53% active. AID 485358, 2010;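 active = activation over 3 SD above normal in the single-dose calcium agonist read, cut at about 30% in these data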; also: 0% is about no effect
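Agonism is scored from calcium flux in a force-coupled, inducible HEK293 cell line expressing D2, read kinetically for 180 s after compound addition against dopamine controls.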
B2AR arrestin – qHTS assay of beta-arrestin-biased ligands of beta2-adrenergic receptor; beta-arrestin recruitment to beta2AR, cell-based reporter; Potency, µM (highest dose often 46.1 µM), for inactives: at the top dose activation, usual class: activators; Beta-2 adrenergic receptor (Homo sapiens), P07550; 330,000 tested, 0.02% active; AID 492947, 2010;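 also: potency is read from the fitted curve at half-maximal effect; 0% = DMSO controls and full agonism = EC100 isoproterenol or metaproterenol; nearly all actives have a fitted effect of over 65% in size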
Target sequence (P07550 whole entry, looked up): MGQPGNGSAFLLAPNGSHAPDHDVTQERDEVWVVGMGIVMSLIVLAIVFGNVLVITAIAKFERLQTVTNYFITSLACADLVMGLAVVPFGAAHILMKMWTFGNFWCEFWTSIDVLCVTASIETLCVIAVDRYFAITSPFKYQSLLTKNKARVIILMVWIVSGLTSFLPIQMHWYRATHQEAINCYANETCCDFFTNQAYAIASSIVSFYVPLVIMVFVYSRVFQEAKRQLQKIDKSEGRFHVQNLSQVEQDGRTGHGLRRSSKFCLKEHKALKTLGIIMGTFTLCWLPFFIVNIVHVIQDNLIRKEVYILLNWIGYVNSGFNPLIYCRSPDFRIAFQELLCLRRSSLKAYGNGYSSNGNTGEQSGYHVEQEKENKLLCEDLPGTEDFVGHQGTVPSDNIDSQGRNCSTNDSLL
D2 PAM-2 – Beta-Arrestin HTS for Positive Allosteric Modulators of the Human D2 Dopamine Receptor: Potentiators | D(2) dopamine receptor (Homo sapiens), P14416 | DiscoveRx D2 beta-arrestin cells, luminescence, 90 min; 100% = 57 uM dopamine signal | potentiation, % (concentration not given with the values) | 360,000 tested, 0.23% active | AID 624464, 2012; in the data active = potentiation above about 50%; inconclusive = mostly about 30% to 49%
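PathHunter D2 cells, attached overnight at 37 deg C, received compound in DMSO plus dopamine at EC20 (50 nM final) for 90 min at 37 deg C. Beta-arrestin recruitment was read as luminescence after 1 h with detection reagent at ambient temperature.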
D2 ag-2 – Beta-Arrestin HTS for Positive Allosteric Modulators of the Human D2 Dopamine Receptor: Agonists; DiscoveRx PathHunter D2 beta-arrestin, luminescence, 90 min; 100% = 57 uM dopamine signal; activation, % (no concentration beside the values); 360,000 tested, 0.084% active; AID 624465, 2012; in the data active = activation above about 40%; inconclusive = between about 15% and that limit
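Agonist mode: compounds alone added to overnight-plated D2 PathHunter cells for 90 min at 37 C, with 57 uM final dopamine (EC100) defining full response. Beta-arrestin recruitment detected by chemiluminescent reagent, read after 1 h at ambient temperature.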
D2 antag – HTS Assay for Allosteric Antagonists of the Human D2 Dopamine Receptor: Primary Screen for Antagonists; D(2) dopamine receptor (Homo sapiens), P14416; HEK293 TREx D2 cells, calcium flux, dopamine EC80; inhibition, % at 10 µM; 340,000 tested, 2% active; AID 485344, 2010; in the data active = inhibition above about 30%; inactive = below that, where a call was filed; also: 0% is about no effect
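Inhibition of EC80 dopamine-driven calcium flux, recorded kinetically, defines activity here; cells are a tetracycline-induced HEK293 T-REx line expressing force-coupled D2.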
D3 ag – qHTS of D3 Dopamine Receptor Agonist: D3 Dopamine Receptor B-arrestin Agonist Confirmatory Assay; shares compounds with D2 ag-1; DiscoveRx D3 beta-arrestin cells, luminescence, 90 min; Potency, µM (series often up to 76.9 µM), for inactives: at the top dose activation, hits mostly activators; 2,300 tested, 4% active;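 also: potency is read from the fitted curve at half-maximal effect; 100% = dopamine control response; nearly all actives have a fitted effect of over 70% in size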
D2 ag-3 – qHTS of D3 Dopamine Receptor Agonist: D2 Dopamine Receptor B-arrestin Agonist Counterscreen. AID 720507, 2013. shares compounds with D2 ag-1. Potency, µM (top dose mostly 76.9 µM), for the others: top-dose activation, most hits filed as activators. 2,300 tested, 5.9% active. DiscoveRx PathHunter D2 beta-arrestin, luminescence, 90 min; response scale: percent relative to full dopamine signal; also: potency is read from the fitted curve at half-maximal effect; % of control where 0% means no effect; nearly all actives have a fitted effect of over 70% in size
Starred values were filed as active, the others as inactive; ? = inconclusive; . = not tested or not shown; ! = a repeat was not active. Only some compounds are listed: those with a hit (about 2.4% of all), similar ones and a draw of the others. Unless noted, calls follow the shape of the dose curve; as a rule, active = well fitted activation curve with a large enough effect; inconclusive = small, poorly fitted or top-dose-only effect; inactive = flat fitted curve, though single readings scatter.

SMILES	D2 PAM-1	D2 ag-1	B2AR arrestin	D2 PAM-2	D2 ag-2	D2 antag	D3 ag	D2 ag-3
Cc1ccc(NC(=O)CCCCCN2C(=O)c3ccccc3C2=O)nc1	6	-1	2%	-7	1	4	.	.
O=C(Nc1cccc(Cl)c1)c1ccc(F)c(S(=O)(=O)NCc2ccc3c(c2)OCO3)c1	-1	-2	0%	-8	5	2	3%	4%
O=C(NCc1ccncc1)c1cccc(S(=O)(=O)Nc2ccc(F)cc2)c1	-1	0	0%	-6	9	24	10%	2%
COc1cc(C(=O)OCc2cccc(OC)c2OC)ccc1OCC(=O)N1CCOCC1	-4	-1	0%	-4	-5	-9	0%	-3%
C=CCOc1ccc(CN(C)CC(=O)Nc2ccc3c(c2)CCC3)cc1	-3	1	0%	-6	3	-23	.	.
OCC[C@H]1C[C@@H](O)[C@H](O)[C@]2(OCc3ccccc32)O1	6	0	-1%	-3	-2	-2	-4%	0%
COc1cc(/C=N/NC(=O)CCN2CCN(c3ccccc3)CC2)cc(OC)c1OC	-10	19	-2%	-17	1	30	-4%	6%
CCOC(=O)N1CCC(Nc2c(N3CCN(c4cc(Cl)ccc4C)CC3)c(=O)c2=O)CC1	-8	-1	0%	-3	-4	-21	.	.
CCN(CC)S(=O)(=O)c1cccc(S(=O)(=O)N2CCCCC2)c1	-21	36*	0%	7	2	-3	7%	3%
CCC(=O)c1ccc(OCC(O)CN2CCN(c3ccccn3)CC2)cc1 (centres undefined)	-27	80*	-1%	26	60*	74*	0.89µM*	2µM*
CN(C(=O)COC(=O)c1ccc2ccccc2n1)c1ccccc1	.	.	-1%	-24	0	.	.	.
CCOc1cc(CN2CCN(C(=O)c3ccco3)CC2)ccc1OC	-29	99*	0%	63*	?	74*	-3%	25µM*
COC(=O)c1cc(NC(=O)c2ccc3c(c2)NC(=O)c2ccccc2S3)cc(C(=O)OC)c1	-15	0	-1%	.	.	.	.	.
COc1ccc(/C(N)=N/OC(=O)COc2ccccc2Cl)cc1	.	.	-1%	7	0	.	.	.
OC(CSc1c(Cl)cccc1Cl)CN1CCN(c2ccccc2F)CC1 (centres undefined)	-25	68*	0%	-11	?	65*	?	?
CN(CCNC(=O)C1CCN(S(=O)(=O)N2CCOCC2)CC1)CCc1ccccc1	-18	55*	0%	-26	3	28	7%	5%
Cc1ccc(Nc2ncnc3ccccc23)cc1	5	1	0%	-10	-5	-8	.	.
CCCCNCCOc1ccccc1-c1ccccc1	-19	28	-1%	-31	-7	69*	-25%	8%
Cc1c(O)c(=O)ccn1C	-14	57*!	0%	6	-1	31*!	0%	-3%
O=C(Nc1ccccc1C(=O)O)c1cccc(NC(=O)c2ccco2)c1	.	.	-1%	22	9	.	.	.
O=C(NCCCN1CCN(c2ccccc2F)CC1)C1CCN(S(=O)(=O)c2cccs2)CC1	-18	70*	0%	18	?	75*	?	10µM*
CCOC(=O)N1CCc2c(sc(N)c2C#N)C1	-26	74*	-1%	54*	?	58*	?	?
O=S(=O)(c1ccc(Br)cc1)N1CCCN(Cc2ccccc2F)CC1	-22	41*	-1%	-7	-1	-20	-8%	-2%
COc1cc(-c2n[nH]c(=S)n2/N=C/c2cccn2C)cc(OC)c1OC	13	13	-1%	-11	-6	-28	25%	-16%
COCCC(=O)N1CCC(Oc2ccc(C(=O)NCc3cc(C)n(C)n3)cc2)CC1	-6	1	0%	-2	1	-15	.	.
SMILES	D2 PAM-1	D2 ag-1	B2AR arrestin	D2 PAM-2	D2 ag-2	D2 antag	D3 ag	D2 ag-3
O=C(NCCCN1CCN(c2ccccc2F)CC1)Nc1ccccc1[N+](=O)[O-]	-25	73*	0%	-17	?	99*	17%	?
O=C(c1ccc2c(c1)OCO2)N1CCCC(c2ccccc2)C1 (centres undefined)	-4	23	0%	-7	2	55*	23%	26%
CCOc1ccc(CN2CCN(C(=O)c3ccco3)CC2)cc1	.	.	-1%	57*	54*	.	?	4.5µM*
O=C(c1ccco1)N1CCN(c2c([N+](=O)[O-])nn(-c3cccc(Cl)c3)[n+]2[O-])CC1	-26	0	0%	13	7	10	.	.
CCN(CC)S(=O)(=O)c1ccc(C)c(C)c1	-7	-1	0%	-9	-2	-15	.	.
CSc1nnc(C)c(=O)n1COC(=O)COc1ccc(F)cc1	15	-1	0%	1	-6	-26	.	.
COc1cccc(OC)c1OCC(O)CN1CCN(c2ccccc2F)CC1 (centres undefined)	-22	78*	0%	-9	?	86*	?	?
CCN(CC)S(=O)(=O)c1ccc(N2CCOCC2)c(NC(=O)c2sccc2C)c1	.	.	0%	-7	-1	.	.	.
COc1ccccc1NC(=O)N1CCN(c2ccccc2F)CC1	.	.	0%	-12	-1	.	.	.

High-throughput results from PubChem BioAssay.
